Assays:
Details in all cases: concentration: 10 µM; 24 h
HCC1569 [1] = test: cell number relative to DMSO (% of DMSO); higher = more cells (less growth inhibition / toxicity)
Procedure, shortened: (§1)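 Treatment: HCC1569 and TDF cells, 800 per well in 384-well plates with RPMI and 10% FBS, were given compounds at 10 µM for 24 h at 37 °C, in triplicate. Readout: after 3.7% formaldehyde fixation, cells were stained with a rabbit anti-H1.0 antibody, an AlexaFluor 647 secondary and DAPI. Reported values are H1.0 nuclear intensity or cell number as percent of the plate control, taken as the median of replicates, with positional smoothing for HCC1569.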

TDF [2] = test: as above
Procedure, shortened: as §1

TDF [3] = test: H1.0 immunofluorescence intensity relative to DMSO (% of DMSO); higher = stronger H1.0 induction, active = 120 or more
Procedure, shortened: as §1

HCC1569 [4] = test: H1.0 immunofluorescence intensity relative to DMSO (% of DMSO); higher = stronger H1.0 induction, active = 140 or more
Procedure, shortened: as §1
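Wherever H1.0 immunofluorescence intensity relative to DMSO is given: TDF is a line of transformed human dermal fibroblasts of mesenchymal origin.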
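Wherever cell number relative to DMSO is given: TDF denotes transformed human dermal fibroblasts of mesenchymal origin.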

O=C(O)C(=Cc1c(C(=O)O)[nH]c2cc(Cl)cc(Cl)c12)c1ccccc1
cell number (HCC1569 [1]): 105
cell number (TDF [2]): 109
H1.0 immunofluorescence intensity (TDF [3]): 95.3 (inactive)
H1.0 immunofluorescence intensity (HCC1569 [4]): 85 (inactive)

Cl.Cl.OCCN1CCN(CCCN2c3ccccc3Sc3ccc(C(F)(F)F)cc32)CC1 [Fluphenazine dihydrochloride]
cell number (HCC1569 [1]): 92.5
cell number (TDF [2]): 96.3
H1.0 immunofluorescence intensity (TDF [3]): 118 (inactive)
H1.0 immunofluorescence intensity (HCC1569 [4]): 133 (inactive)

O=c1[nH]ccc2c(S(=O)(=O)N3CCCNCC3)cccc12
cell number (HCC1569 [1]): 106
cell number (TDF [2]): 110
H1.0 immunofluorescence intensity (TDF [3]): 86 (inactive)
H1.0 immunofluorescence intensity (HCC1569 [4]): 104 (inactive)

Cn1c(=O)c2[nH]c(-c3ccccc3)nc2n(C)c1=O [1,3-Dimethyl-8-phenylxanthine]
cell number (HCC1569 [1]): 105
cell number (TDF [2]): 110
H1.0 immunofluorescence intensity (TDF [3]): 88 (inactive)
H1.0 immunofluorescence intensity (HCC1569 [4]): 92 (inactive)

Cl.Cl.Cl.NCCCCNCCCN [Spermidine trihydrochloride]
cell number (HCC1569 [1]): 99.7
cell number (TDF [2]): 97.2
H1.0 immunofluorescence intensity (TDF [3]): 102 (inactive)
H1.0 immunofluorescence intensity (HCC1569 [4]): 82 (inactive)

CSc1ccc(C(=O)c2[nH]c(=O)[nH]c2C)cc1 [Enoximone]
cell number (HCC1569 [1]): 107
cell number (TDF [2]): 109
H1.0 immunofluorescence intensity (TDF [3]): 96.3 (inactive)
H1.0 immunofluorescence intensity (HCC1569 [4]): 105 (inactive)

CN(C)NN=C1N=CN=C1C(N)=O [Dacarbazine]
cell number (HCC1569 [1]): 102
cell number (TDF [2]): 102
H1.0 immunofluorescence intensity (TDF [3]): 97.8 (inactive)
H1.0 immunofluorescence intensity (HCC1569 [4]): 101 (inactive)

CCCCCCCCC=CCCCCCCCC(=O)NCCc1ccc(O)c(O)c1 [Oleoyl dopamine]
cell number (HCC1569 [1]): 98.1
cell number (TDF [2]): 88.4
H1.0 immunofluorescence intensity (TDF [3]): 103 (inactive)
H1.0 immunofluorescence intensity (HCC1569 [4]): 118 (inactive)

CNC1(C)C2CCC(C2)C1(C)C (stereo not given) [Mecamylamine]
cell number (HCC1569 [1]): 101
cell number (TDF [2]): 106
H1.0 immunofluorescence intensity (TDF [3]): 83.3 (inactive)
H1.0 immunofluorescence intensity (HCC1569 [4]): 107 (inactive)

C[C@]12CCC(=O)C=C1CC[C@@H]1[C@@H]2[C@@H](O)C[C@@]2(C)[C@H]1CC[C@]2(O)C(=O)COC(=O)CCC(=O)[O-].[Na+]
cell number (HCC1569 [1]): 96.3
cell number (TDF [2]): 99.8
H1.0 immunofluorescence intensity (TDF [3]): 82.3 (inactive)
H1.0 immunofluorescence intensity (HCC1569 [4]): 103 (inactive)

O=C(NCCO)c1cccc(-c2cc(Nc3ccc(OC(F)(F)F)cc3)ncn2)c1
cell number (HCC1569 [1]): 91.1
cell number (TDF [2]): 94.8
H1.0 immunofluorescence intensity (TDF [3]): 110 (inactive)
H1.0 immunofluorescence intensity (HCC1569 [4]): 119 (inactive)

CC(C)CN(CC(O)C(Cc1ccccc1)NC(=O)OC1CCOC1)S(=O)(=O)c1ccc(N)cc1 (stereo not given) [Amprenavir]
cell number (HCC1569 [1]): 103
cell number (TDF [2]): 101
H1.0 immunofluorescence intensity (TDF [3]): 100 (inactive)
H1.0 immunofluorescence intensity (HCC1569 [4]): 108 (inactive)

O=C(Nc1ccc(N2CCOCC2)c(S(=O)(=O)Nc2ccccc2Cl)c1)c1ccncc1 [Chk2 Inhibitor]
cell number (HCC1569 [1]): 98.5
cell number (TDF [2]): 110
H1.0 immunofluorescence intensity (TDF [3]): 87.3 (inactive)
H1.0 immunofluorescence intensity (HCC1569 [4]): 99.5 (inactive)

CCC(=C(c1ccccc1)c1ccc(OCCN(C)C)cc1)c1ccccc1.O=C(O)CC(O)(CC(=O)O)C(=O)O [Tamoxifen citrate]
cell number (HCC1569 [1]): 85.2
cell number (TDF [2]): 95.2
H1.0 immunofluorescence intensity (TDF [3]): 115 (inactive)
H1.0 immunofluorescence intensity (HCC1569 [4]): 146 (active)

CC1=CC(=O)c2ccccc2C1=O [Menadione]
cell number (HCC1569 [1]): 99.9
cell number (TDF [2]): 82.8
H1.0 immunofluorescence intensity (TDF [3]): 106 (inactive)
H1.0 immunofluorescence intensity (HCC1569 [4]): 91.9 (inactive)

Source: the supplement of paper PMC7156485
